Test results published in the supplement of paper PMC5919970.
Counter-ions that a name gives are not always drawn. Over roughly 2,000 compounds, “fractional viability relative to vehicle” has its median near 0.91; the lowest 2% begin near 0.045. For the sample, the lowest values were picked, then their nearest neighbours and some compounds at random.

System: TYKNU
Experiment: fractional viability relative to vehicle; TYKNU is a high-grade serous ovarian cancer line; higher = less growth inhibition
Conditions: 72 h
Outline: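 TYKNU control cells or lentiCRISPRv2 knockout derivatives were seeded at 500 cells per well into drug-stamped 384-well plates holding a ~2100-compound library at 2 or 10 μM, in duplicate. Cells were grown at 37 °C in 5% CO2 in RPMI 1640 with 10% FBS, and drug treatment lasted 72 h. Viability was read by Cell Titer Glo luminescence. Duplicate treatment wells were averaged and normalised to duplicate control wells from the same plate position.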

[1] = 2uM, genotype: DNM1L knockout (sgDNM1L #1)
[2] = 2uM, genotype: sgCTRLA1 (non-targeting control)
[3] = 10uM, genotype: DNM1L knockout (sgDNM1L #1)
[4] = 10uM, genotype: sgCTRLA1 (non-targeting control)

SMILES	fractional viability [1]	fractional viability [2]	fractional viability [3]	fractional viability [4]
O=C(O)CCNc1cc(N2CCc3ccccc3CC2)nc(-c2ccccn2)n1	0.937	1.07	0.854	0.738
CC1(C)CC[C@]2(NC(=O)C(C)(F)F)CC[C@]3(C)[C@H](C(=O)C=C4[C@@]5(C)C=C(C#N)C(=O)C(C)(C)[C@@H]5CC[C@]43C)[C@@H]2C1 [Omaveloxolone (RTA-408)]	0.0849	0.0407	0.0223	0.00825
CC(C)C[C@H](NC(=O)CNC(=O)c1cc(Cl)ccc1Cl)B(O)O	0.122	0.107	0.0888	0.0714
CC(C)NCCCn1c(Sc2cc3c(cc2I)OCO3)nc2c(N)ncnc21	0.207	0.177	0.233	0.123
Nc1[nH]nc2nnc(-c3c(-c4ccccc4)nn4ccccc34)cc12	0.851	1.01	1.04	0.887
Clc1cccc(CN=C2Nc3ccccc3NC23CCNCC3)c1 [Liproxstatin-1]	0.75	0.957	0.646	0.651
CN(C)CC[C@H](CSc1ccccc1)Nc1ccc(S(=O)(=O)NC(=O)c2ccc(N3CCN(Cc4ccccc4-c4ccc(Cl)cc4)CC3)cc2)cc1[N+](=O)[O-]	0.917	0.97	0.544	0.956
N#C/C(=C\c1ccc(O)c(O)c1)C(=O)NCc1ccccc1 [AG-490 (Tyrphostin B42)]	0.921	1.01	0.84	0.99
C[C@H](NC(=O)/C(C#N)=C/c1cccc(Br)n1)c1ccccc1	0.9	0.999	0.0615	0.0707
CCC[C@H](NC(=O)/C(C#N)=C/c1cccc(Br)n1)c1ccccc1 [Degrasyn (WP1130)]	0.0738	0.0639	0.0286	0.026
O=C(Nc1cccc(Cl)c1)Nc1ncc(CCNc2ncnc3ccsc23)s1 [SNS-314 Mesylate]	0.705	0.722	0.644	0.404
O=C(c1ccc(C(=O)N2CCC(N3CCCC3)CC2)c(Nc2ccccc2)c1)N1CCC(N2CCCC2)CC1	0.857	1	0.708	0.973
O=C(c1ccc(Nc2nccc(-c3cc4ccccc4s3)n2)cc1)N1CCC(N2CCCC2)CC1 [IKK-16 (IKK Inhibitor VII)]	0.942	0.839	0.0381	0.0277
O=C(c1cncc(Br)c1)N1CCC(N2CCCC2)CC1	0.816	0.901	0.828	0.765
NC[C@H](O)c1ccc(O)c(O)c1 [Noradrenaline bitartrate monohydrate]	0.847	0.96	0.592	0.84
O=C(/C=C/C=C/c1ccc2c(c1)OCO2)N1CCCCC1 [Piperine]	0.998	1.08	0.915	1.03
O=C(O)Cc1ccccc1Nc1c(Cl)cccc1Cl [Diclofenac Diethylamine]	1	1.03	0.893	1.14
O=C(O)Cc1ccccc1Nc1c(Cl)cccc1Cl [Diclofenac Potassium]	1.17	1.13	0.876	1.07
O=C(O)Cc1ccccc1Nc1c(Cl)cccc1Cl [Diclofenac Sodium]	1.12	0.938	0.917	0.967
CN(C)c1ccc(-c2nc3ncc(Cl)c(N4CCN(CC(=O)Nc5nccs5)CC4)c3[nH]2)cc1	1.15	0.937	0.395	0.714
O=C1c2c(O)cc(O)cc2OC(c2ccc(O)c(O)c2)C1O (stereo not given) [Taxifolin (Dihydroquercetin)]	1.04	1.15	0.951	1.06
COc1ccc(-c2cc3c(C)nc(N)nc3n([C@H]3CC[C@H](OCCO)CC3)c2=O)cn1	0.141	0.165	0.0585	0.0406
COc1cccc(-c2cc(F)ccc2C2Cc3nc(N)nc(C)c3C(=O)N2)n1 (stereo not given)	0.241	0.191	0.227	0.201
CCN1C[C@H](C)n2c(c(O)c3c(=O)n(Cc4ccc(F)c(Cl)c4)nc(C(=O)NC)c32)C1=O	1.07	1.2	0.793	1.12
N[C@H]1CC[C@H](N[C@@H]2C[C@H]2c2ccccc2)CC1	0.777	0.909	0.758	0.712
Cc1cc(OCc2nnc(SC3CCCC3)n2-c2cccnc2)ccc1-c1ccc(S(C)(=O)=O)cc1	0.545	0.46	0.0437	0.0922
CC(C)[C@H](O)C(=O)N[C@@H](C)C(=O)N[C@@H]1C(=O)N(C)CCc2ccccc21	1.04	1.25	0.949	1.15
Cc1ccc(S(=O)(=O)c2ccc([N+](=O)[O-])o2)cc1	0.0323	0.012	0.0126	0.00867
NC(=O)c1ccc(-c2nc(-c3ccccn3)c(-c3ccc4c(c3)OCO4)[nH]2)cc1	1.32	1.08	1.16	0.957
COc1ccccc1OCC(O)COC(N)=O (stereo not given) [Methocarbamol]	1.02	1.16	0.9	1
